Test results published in the supplement of paper PMC10849652.
About 8,800 targets were measured; listed, in parts, are those with a hit and a random draw of the rest. About 0.5% of all pairs of compound and target were hits.

What was measured:
Experiment in all cases: log2 fold change, soluble protein after heating vs DMSO (PISA); higher = thermal stabilisation; K562 lysate, 10 uM; active = over 0.2 and 3.5 SD of the protein, either way, in both replicates (recomputed)
lapatinib = compound: CS(=O)(=O)CCNCc1ccc(-c2ccc3ncnc(Nc4ccc(OCc5cccc(F)c5)c(Cl)c4)c3c2)o1 [lapatinib]
Method in brief: (§1)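 A 30 min treatment with 10 μM compound was applied to crude K562 extract at 1 mg/mL protein in PBS pH 7.4 with 1 mM MgCl2. Heating for 3 min spanned 48°C-58°C, after which aliquots were pooled, adjusted to 0.5% NP-40 at 4°C and spun at 21,000xg for 90 min. TMTpro 16plex LC-MS/MS of the supernatant, with channel sums equalised, gave values recorded as log-two fold change in thermal stability against solvent controls, from duplicates.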

pictilisib = compound: CS(=O)(=O)N1CCN(Cc2cc3nc(-c4cccc5[nH]ncc45)nc(N4CCOCC4)c3s2)CC1 [pictilisib]
Method in brief: as §1

crizotinib = compound: C[C@@H](Oc1cc(-c2cnn(C3CCNCC3)c2)cnc1N)c1c(Cl)ccc(F)c1Cl [crizotinib]
Method in brief: as §1

[1] = compound: C[C@H](C1=CC=C(C=C1)C(=O)NC2=C3C=CNC3=NC=C2)N
Method in brief: as §1

duvelisib = compound: C[C@H](Nc1ncnc2nc[nH]c12)c1cc2cccc(Cl)c2c(=O)n1-c1ccccc1 [duvelisib]
Method in brief: as §1

gandotinib = compound: Cc1cc(Nc2cc(CN3CCOCC3)c3nc(C)c(Cc4ccc(Cl)cc4F)n3n2)n[nH]1 [gandotinib]
Method in brief: as §1

tozasertib = compound: Cc1cc(Nc2cc(N3CCN(C)CC3)nc(Sc3ccc(NC(=O)C4CC4)cc3)n2)n[nH]1 [tozasertib]
Method in brief: as §1

doramapimod = compound: Cc1ccc(-n2nc(C(C)(C)C)cc2NC(=O)Nc2ccc(OCCN3CCOCC3)c3ccccc23)cc1 [doramapimod]
Method in brief: as §1

bafetinib = compound: Cc1ccc(NC(=O)c2ccc(CN3CC[C@H](N(C)C)C3)c(C(F)(F)F)c2)cc1Nc1nccc(-c2cncnc2)n1 [bafetinib]
Method in brief: as §1

[2] = compound: Cc1cccc(CC(=O)N2CCc3c2ccc(-c2cn(C)c4ncnc(N)c24)c3F)n1
Method in brief: as §1

Measured: log2 fold change

TIAL1 isoform 2 (UniProt Q01085)
inactive: lapatinib -0.013 | pictilisib -0.063 | crizotinib 0.038 | [1] -0.024 | duvelisib -0.014 | gandotinib 0.054 | tozasertib 0.011 | doramapimod 0.007 | bafetinib 0 | [2] 0.001

TTK (UniProt P33981)
inactive: lapatinib 0.061 | pictilisib 0.142 | crizotinib -0.008 | [1] 0 | duvelisib -0.031 | gandotinib 0.058 | tozasertib -0.054 | doramapimod 0.143 | bafetinib -0.068 | [2] 0.024

UBXN10 (UniProt Q96LJ8)
Sequence of UniProt Q96LJ8 (Q96LJ8 whole entry, looked up): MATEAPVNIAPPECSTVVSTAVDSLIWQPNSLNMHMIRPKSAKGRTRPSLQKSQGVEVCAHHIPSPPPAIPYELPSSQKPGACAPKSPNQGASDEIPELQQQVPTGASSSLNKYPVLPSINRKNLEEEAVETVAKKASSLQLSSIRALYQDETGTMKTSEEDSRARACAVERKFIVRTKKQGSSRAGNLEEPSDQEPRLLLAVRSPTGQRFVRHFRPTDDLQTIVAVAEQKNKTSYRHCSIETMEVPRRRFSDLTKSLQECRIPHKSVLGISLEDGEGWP
inactive: lapatinib -0.041 | pictilisib 0.006 | crizotinib 0.02 | [1] -0.001 | duvelisib 0.035 | gandotinib 0.06 | tozasertib 0.006 | doramapimod -0.003 | bafetinib -0.081 | [2] -0.065

TFCP2 (UniProt Q12800)
inactive: lapatinib 0.043 | pictilisib 0.083 | crizotinib -0.093 | [1] 0 | duvelisib -0.016 | gandotinib 0.098 | tozasertib 0.021 | doramapimod 0.168 | bafetinib -0.075 | [2] 0.004

TLK1 isoform 2 (UniProt Q9UKI8)
active: gandotinib 0.456
inactive: lapatinib -0.047 | pictilisib 0.135 | crizotinib -0.061 | [1] -0.032 | duvelisib -0.048 | tozasertib 0.014 | doramapimod 0.011 | bafetinib -0.014 | [2] 0.022

TSFM (UniProt P43897)
inactive: lapatinib 0.003 | pictilisib -0.007 | crizotinib -0.056 | [1] 0.012 | duvelisib 0.025 | gandotinib -0.122 | tozasertib 0.047 | doramapimod 0.06 | bafetinib -0.026 | [2] -0.034

TIMM44 (UniProt O43615)
inactive: lapatinib 0.04 | pictilisib 0.022 | crizotinib 0.055 | [1] 0.009 | duvelisib -0.003 | gandotinib 0.136 | tozasertib 0.019 | doramapimod 0.058 | bafetinib -0.067 | [2] 0.065

TPM4 isoform 2 (UniProt P67936)
active: [1] 0.329
inactive: lapatinib 0.007 | pictilisib 0 | crizotinib 0.091 | duvelisib 0.011 | gandotinib -0.138 | tozasertib -0.027 | doramapimod 0.002 | bafetinib 0.075 | [2] -0.164

UFM1 (UniProt P61960)
inactive: lapatinib 0.134 | pictilisib 0.033 | crizotinib 0.191 | duvelisib 0.077 | gandotinib -0.36 | tozasertib -0.002 | doramapimod 0.022 | bafetinib 0.102 | [2] -0.319
active: [1] 0.566

UBR1 (UniProt Q8IWV7)
inactive: lapatinib -0.018 | pictilisib -0.035 | crizotinib -0.082 | [1] -0.046 | duvelisib 0.01 | gandotinib -0.081 | tozasertib 0 | doramapimod 0.039 | bafetinib -0.065 | [2] 0.032

TBL2 (UniProt Q9Y4P3)
Sequence of UniProt Q9Y4P3 (Q9Y4P3 whole entry, looked up): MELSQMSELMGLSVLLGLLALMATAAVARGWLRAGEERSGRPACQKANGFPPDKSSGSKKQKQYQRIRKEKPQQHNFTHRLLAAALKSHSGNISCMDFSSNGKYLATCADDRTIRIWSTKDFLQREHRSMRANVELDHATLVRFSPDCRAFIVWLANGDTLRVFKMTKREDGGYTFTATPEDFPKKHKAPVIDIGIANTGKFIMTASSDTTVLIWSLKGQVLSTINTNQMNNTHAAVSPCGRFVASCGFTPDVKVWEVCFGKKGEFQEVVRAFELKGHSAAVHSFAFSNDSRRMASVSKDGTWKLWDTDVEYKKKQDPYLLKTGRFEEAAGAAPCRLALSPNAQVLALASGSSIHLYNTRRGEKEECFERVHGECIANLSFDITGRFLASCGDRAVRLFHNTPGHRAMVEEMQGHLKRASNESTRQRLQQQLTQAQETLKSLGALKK
inactive: lapatinib -0.025 | pictilisib -0.002 | crizotinib -0.007 | [1] -0.068 | duvelisib 0.014 | gandotinib -0.053 | tozasertib 0.063 | doramapimod 0.032 | bafetinib -0.013 | [2] 0.055

TUBGCP5 (UniProt Q96RT8)
inactive: lapatinib 0.11 | pictilisib 0.037 | crizotinib -0.064 | [1] -0.044 | duvelisib 0.103 | gandotinib -0.009 | tozasertib 0.113 | doramapimod 0.044 | bafetinib -0.121 | [2] 0.101

TUBE1 (UniProt Q9UJT0)
inactive: lapatinib -0.008 | pictilisib -0.005 | crizotinib 0.095 | [1] 0.214 | duvelisib -0.01 | gandotinib -0.076 | tozasertib 0.054 | doramapimod -0.034 | bafetinib -0.066 | [2] -0.029

UCHL5 (UniProt Q5LJA9)
inactive: lapatinib 0.027 | pictilisib 0.001 | crizotinib -0.036 | [1] -0.07 | duvelisib 0.082 | gandotinib -0.074 | tozasertib 0.003 | doramapimod 0.067 | bafetinib -0.07 | [2] -0.156

TDRD3 isoform 3 (UniProt Q9H7E2)
inactive: lapatinib 0.005 | pictilisib -0.038 | crizotinib 0.024 | [1] 0.127 | duvelisib -0.02 | gandotinib -0.068 | tozasertib 0.034 | doramapimod -0.151 | bafetinib 0.093 | [2] 0.01

TPM1 (UniProt H7BYY1)
inactive: lapatinib 0.028 | pictilisib 0.042 | crizotinib 0.096 | [1] 0.063 | duvelisib -0.004 | gandotinib -0.118 | tozasertib 0.012 | doramapimod -0.025 | bafetinib 0.026 | [2] -0.158

TBC1D8B (UniProt Q0IIM8)
inactive: lapatinib 0 | pictilisib -0.072 | crizotinib 0.013 | [1] -0.229 | duvelisib 0.007 | gandotinib 0.176 | tozasertib -0.011 | doramapimod 0.014 | bafetinib 0.03 | [2] 0.097

TOE1 (UniProt Q96GM8)
inactive: lapatinib 0.002 | pictilisib -0.057 | crizotinib 0.003 | [1] -0.023 | duvelisib 0.052 | gandotinib -0.016 | tozasertib 0.059 | doramapimod -0.04 | bafetinib 0.047 | [2] 0.059

TUBB2A (UniProt Q13885)
inactive: lapatinib 0.009 | pictilisib 0.011 | crizotinib -0.049 | [1] -0.016 | duvelisib -0.012 | gandotinib 0.028 | tozasertib -0.011 | doramapimod 0.004 | bafetinib 0.026 | [2] -0.005

TOX4 (UniProt O94842)
active: [1] -0.259 | gandotinib 0.231
inactive: lapatinib 0.058 | pictilisib 0.025 | crizotinib -0.068 | duvelisib 0.06 | tozasertib -0.094 | doramapimod 0.041 | bafetinib -0.043 | [2] 0.189

TTC38 (UniProt Q5R3I4)
active: doramapimod 0.301
inactive: lapatinib -0.034 | pictilisib -0.029 | crizotinib 0.031 | [1] 0.213 | duvelisib -0.022 | gandotinib -0.116 | tozasertib -0.011 | bafetinib 0.065 | [2] -0.186

TCF3 (UniProt P15923)
active: duvelisib 0.22
inactive: lapatinib 0.014 | pictilisib 0.014 | crizotinib 0.066 | [1] -0.042 | gandotinib 0.053 | tozasertib -0.013 | doramapimod -0.031 | bafetinib -0.036 | [2] -0.032

TK1 (UniProt P04183)
inactive: lapatinib -0.006 | pictilisib 0.022 | crizotinib 0.022 | [1] -0.133 | duvelisib 0.023 | gandotinib 0.062 | tozasertib 0 | doramapimod 0 | bafetinib 0.009 | [2] 0.021

TSPAN13 (UniProt O95857)
inactive: lapatinib 0.017 | pictilisib 0.015 | crizotinib 0.011 | duvelisib -0.241 | gandotinib 0.32 | tozasertib -0.207 | doramapimod 0.119 | bafetinib 0.038 | [2] 0.055
active: [1] -0.387

UBA1 (UniProt P22314)
Sequence of UniProt P22314 (P22314 whole entry, looked up): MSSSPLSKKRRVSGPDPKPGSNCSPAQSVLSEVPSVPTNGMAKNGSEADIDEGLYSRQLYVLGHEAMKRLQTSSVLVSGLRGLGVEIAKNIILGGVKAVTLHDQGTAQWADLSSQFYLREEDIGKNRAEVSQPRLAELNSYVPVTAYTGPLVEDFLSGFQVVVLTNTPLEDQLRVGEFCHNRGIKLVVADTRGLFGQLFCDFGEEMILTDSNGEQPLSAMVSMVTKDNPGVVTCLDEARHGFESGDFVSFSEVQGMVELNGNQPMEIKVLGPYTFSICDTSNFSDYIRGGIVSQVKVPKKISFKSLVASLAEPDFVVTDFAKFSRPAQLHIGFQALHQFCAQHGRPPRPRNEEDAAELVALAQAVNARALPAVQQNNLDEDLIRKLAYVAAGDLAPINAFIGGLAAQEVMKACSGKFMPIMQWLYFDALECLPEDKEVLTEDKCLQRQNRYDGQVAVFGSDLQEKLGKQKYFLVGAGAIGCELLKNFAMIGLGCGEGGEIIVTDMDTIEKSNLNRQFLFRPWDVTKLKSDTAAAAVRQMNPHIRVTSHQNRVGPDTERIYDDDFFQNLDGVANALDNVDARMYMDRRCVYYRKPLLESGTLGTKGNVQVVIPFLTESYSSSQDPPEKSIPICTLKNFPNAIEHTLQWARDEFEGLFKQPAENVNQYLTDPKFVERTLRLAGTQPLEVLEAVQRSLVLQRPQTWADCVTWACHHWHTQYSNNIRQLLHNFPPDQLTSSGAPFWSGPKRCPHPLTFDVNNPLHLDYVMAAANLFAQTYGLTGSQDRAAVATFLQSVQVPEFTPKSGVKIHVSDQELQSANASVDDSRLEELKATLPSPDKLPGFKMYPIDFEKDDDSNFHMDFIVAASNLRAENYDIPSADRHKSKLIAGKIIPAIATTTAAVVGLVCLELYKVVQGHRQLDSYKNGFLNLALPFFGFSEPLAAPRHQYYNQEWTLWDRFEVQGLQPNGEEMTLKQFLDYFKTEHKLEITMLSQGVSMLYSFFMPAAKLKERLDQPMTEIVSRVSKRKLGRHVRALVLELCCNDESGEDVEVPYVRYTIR
inactive: lapatinib -0.005 | pictilisib -0.003 | crizotinib -0.037 | [1] -0.012 | duvelisib 0.011 | gandotinib -0.017 | tozasertib -0.005 | doramapimod 0.009 | bafetinib -0.017 | [2] 0.023

TUBA1C (UniProt Q9BQE3)
inactive: lapatinib 0.004 | pictilisib -0.057 | crizotinib -0.045 | [1] -0.013 | duvelisib -0.019 | gandotinib 0.062 | tozasertib -0.008 | doramapimod -0.026 | bafetinib 0.005 | [2] 0.021

UBR5 (UniProt O95071)
Sequence of UniProt O95071 (O95071 whole entry, looked up): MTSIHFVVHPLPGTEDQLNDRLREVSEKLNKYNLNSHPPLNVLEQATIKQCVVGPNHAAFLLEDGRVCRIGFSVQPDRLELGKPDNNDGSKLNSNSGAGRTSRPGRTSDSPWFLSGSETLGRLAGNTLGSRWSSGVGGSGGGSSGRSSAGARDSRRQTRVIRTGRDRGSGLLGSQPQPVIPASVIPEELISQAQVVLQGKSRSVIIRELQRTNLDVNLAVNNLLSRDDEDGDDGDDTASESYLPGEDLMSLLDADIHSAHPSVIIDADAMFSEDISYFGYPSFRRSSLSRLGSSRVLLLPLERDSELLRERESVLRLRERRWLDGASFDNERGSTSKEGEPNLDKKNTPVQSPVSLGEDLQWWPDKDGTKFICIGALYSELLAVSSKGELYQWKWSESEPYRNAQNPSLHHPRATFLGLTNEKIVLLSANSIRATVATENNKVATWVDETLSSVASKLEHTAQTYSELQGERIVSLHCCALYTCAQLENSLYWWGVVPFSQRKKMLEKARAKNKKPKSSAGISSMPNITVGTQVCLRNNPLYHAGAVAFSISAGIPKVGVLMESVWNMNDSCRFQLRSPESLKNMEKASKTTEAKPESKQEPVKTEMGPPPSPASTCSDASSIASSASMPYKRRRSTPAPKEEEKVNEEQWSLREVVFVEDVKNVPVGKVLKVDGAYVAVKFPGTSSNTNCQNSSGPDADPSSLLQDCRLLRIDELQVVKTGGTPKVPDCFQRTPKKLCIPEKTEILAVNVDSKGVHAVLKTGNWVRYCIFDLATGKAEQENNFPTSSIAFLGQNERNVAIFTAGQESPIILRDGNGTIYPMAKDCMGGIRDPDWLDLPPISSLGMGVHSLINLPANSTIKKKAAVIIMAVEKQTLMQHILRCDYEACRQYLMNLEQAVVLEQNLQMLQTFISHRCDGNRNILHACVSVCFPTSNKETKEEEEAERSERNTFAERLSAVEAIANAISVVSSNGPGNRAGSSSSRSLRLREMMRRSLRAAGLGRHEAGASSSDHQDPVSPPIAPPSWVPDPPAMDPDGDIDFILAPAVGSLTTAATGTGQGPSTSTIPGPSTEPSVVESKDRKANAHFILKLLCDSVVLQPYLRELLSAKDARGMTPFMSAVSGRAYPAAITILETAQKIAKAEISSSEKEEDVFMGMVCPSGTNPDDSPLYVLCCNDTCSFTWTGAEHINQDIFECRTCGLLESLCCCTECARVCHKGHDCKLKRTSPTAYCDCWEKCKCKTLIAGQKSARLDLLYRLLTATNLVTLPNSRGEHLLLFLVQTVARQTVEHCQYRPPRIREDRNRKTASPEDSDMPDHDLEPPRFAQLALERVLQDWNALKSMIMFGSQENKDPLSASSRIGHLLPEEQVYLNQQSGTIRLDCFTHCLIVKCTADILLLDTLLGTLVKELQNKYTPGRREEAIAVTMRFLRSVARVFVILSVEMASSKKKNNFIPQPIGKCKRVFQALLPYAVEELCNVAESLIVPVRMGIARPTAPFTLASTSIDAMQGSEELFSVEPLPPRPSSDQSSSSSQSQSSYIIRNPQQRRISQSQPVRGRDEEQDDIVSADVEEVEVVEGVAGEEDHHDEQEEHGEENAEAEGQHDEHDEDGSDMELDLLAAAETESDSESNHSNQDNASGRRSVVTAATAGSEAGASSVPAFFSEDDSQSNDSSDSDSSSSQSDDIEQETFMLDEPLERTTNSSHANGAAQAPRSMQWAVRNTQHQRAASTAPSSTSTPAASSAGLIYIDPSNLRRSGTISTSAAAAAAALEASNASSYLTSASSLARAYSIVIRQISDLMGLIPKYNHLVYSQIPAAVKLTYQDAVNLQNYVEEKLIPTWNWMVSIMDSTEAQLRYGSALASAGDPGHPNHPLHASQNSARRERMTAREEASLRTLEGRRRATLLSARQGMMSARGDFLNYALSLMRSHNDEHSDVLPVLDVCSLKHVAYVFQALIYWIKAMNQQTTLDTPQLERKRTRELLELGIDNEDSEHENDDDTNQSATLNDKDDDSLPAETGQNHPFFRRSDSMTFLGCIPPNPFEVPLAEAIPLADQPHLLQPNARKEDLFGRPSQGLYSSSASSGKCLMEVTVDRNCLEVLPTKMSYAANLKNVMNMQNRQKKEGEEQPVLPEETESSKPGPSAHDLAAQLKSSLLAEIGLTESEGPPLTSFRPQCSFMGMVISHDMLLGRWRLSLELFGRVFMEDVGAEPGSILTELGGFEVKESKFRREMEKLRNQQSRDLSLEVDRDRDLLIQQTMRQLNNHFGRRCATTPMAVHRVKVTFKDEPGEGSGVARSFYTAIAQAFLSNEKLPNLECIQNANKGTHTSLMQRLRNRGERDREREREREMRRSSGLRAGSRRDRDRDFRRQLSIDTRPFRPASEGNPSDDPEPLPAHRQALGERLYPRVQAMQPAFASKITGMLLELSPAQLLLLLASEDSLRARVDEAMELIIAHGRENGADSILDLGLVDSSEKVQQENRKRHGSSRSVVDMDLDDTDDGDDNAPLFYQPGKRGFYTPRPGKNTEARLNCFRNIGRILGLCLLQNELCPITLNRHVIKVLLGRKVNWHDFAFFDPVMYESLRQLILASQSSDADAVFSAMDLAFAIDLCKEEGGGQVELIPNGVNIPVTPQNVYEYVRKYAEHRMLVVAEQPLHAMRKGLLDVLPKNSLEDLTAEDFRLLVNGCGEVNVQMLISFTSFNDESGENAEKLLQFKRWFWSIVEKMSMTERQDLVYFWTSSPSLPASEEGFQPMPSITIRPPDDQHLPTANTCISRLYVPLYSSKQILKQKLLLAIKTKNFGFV
inactive: lapatinib -0.003 | pictilisib -0.009 | crizotinib -0.055 | [1] -0.01 | duvelisib -0.004 | gandotinib -0.018 | tozasertib 0.001 | doramapimod 0.012 | bafetinib -0.047 | [2] 0.046

TTC27 (UniProt Q6P3X3)
inactive: lapatinib -0.01 | pictilisib 0.005 | crizotinib -0.041 | [1] -0.033 | duvelisib 0.04 | gandotinib -0.129 | tozasertib 0.004 | doramapimod 0.048 | bafetinib -0.066 | [2] 0.04

TTI1 (UniProt O43156)
inactive: lapatinib -0.011 | pictilisib -0.044 | crizotinib -0.11 | [1] -0.075 | duvelisib -0.005 | gandotinib -0.113 | tozasertib 0.028 | doramapimod 0.045 | bafetinib -0.016 | [2] 0.056

TRIM11 (UniProt Q96F44)
Sequence of UniProt Q96F44 (Q96F44 whole entry, looked up): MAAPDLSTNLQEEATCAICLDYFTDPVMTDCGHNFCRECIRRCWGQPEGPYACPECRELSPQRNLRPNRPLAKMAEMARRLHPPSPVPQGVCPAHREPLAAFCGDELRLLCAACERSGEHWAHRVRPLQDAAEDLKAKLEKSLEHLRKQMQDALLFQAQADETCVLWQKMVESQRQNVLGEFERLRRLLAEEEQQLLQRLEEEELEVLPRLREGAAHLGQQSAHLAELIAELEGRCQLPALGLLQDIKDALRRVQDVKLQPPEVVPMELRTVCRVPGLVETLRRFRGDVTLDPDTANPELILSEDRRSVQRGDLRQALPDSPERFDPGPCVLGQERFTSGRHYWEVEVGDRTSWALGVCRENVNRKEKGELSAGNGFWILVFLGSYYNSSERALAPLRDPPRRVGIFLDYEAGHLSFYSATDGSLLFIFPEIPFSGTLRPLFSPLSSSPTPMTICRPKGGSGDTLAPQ
inactive: lapatinib 0.013 | pictilisib -0.006 | crizotinib -0.029 | [1] -0.006 | duvelisib -0.016 | gandotinib -0.03 | tozasertib -0.006 | doramapimod 0.015 | bafetinib 0.029 | [2] -0.003
